Sampled rows, rich in hits. Any-hit rate of the full collection: about 1.4%.
AID504770 = growth inhibition of E. coli YBA685, primary screen, V. cholerae RctB inhibitors; E. coli YBA685 rctB-dependent plasmid, OD600 growth, 3 h; hits give low values; 130,000 tested, 0.27% active; z-score (no concentration beside the values); in the data active means z-score below about -2, passing the limit was not always enough
MbtI inh = MbtI salicylate synthase inhibitors, primary screen, biochemical, fluorescence intensity; P9WFX0; purified MbtI enzyme, fluorescence intensity read-out; inhibition, % (concentration not given with the values); 100,000 tested, 0.89% active; AID 493033, 2011; in the data active means inhibition mostly above about 56%, no sharp cut-off; inactive means mostly below about 77%
Target sequence (P9WFX0 whole entry, looked up): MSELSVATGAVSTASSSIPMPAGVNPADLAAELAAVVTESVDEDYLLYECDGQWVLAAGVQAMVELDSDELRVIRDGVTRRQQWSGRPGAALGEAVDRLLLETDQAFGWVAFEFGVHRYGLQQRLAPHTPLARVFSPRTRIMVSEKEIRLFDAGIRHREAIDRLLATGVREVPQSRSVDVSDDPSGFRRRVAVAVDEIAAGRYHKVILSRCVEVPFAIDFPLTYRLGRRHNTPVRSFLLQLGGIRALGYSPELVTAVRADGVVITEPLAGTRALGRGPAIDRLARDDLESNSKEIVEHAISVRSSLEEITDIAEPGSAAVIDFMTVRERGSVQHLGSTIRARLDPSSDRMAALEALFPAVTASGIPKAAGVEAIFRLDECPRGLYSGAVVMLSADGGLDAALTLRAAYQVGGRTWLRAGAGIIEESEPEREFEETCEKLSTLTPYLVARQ
Mtb MenB inh = M. tuberculosis MenB inhibitors, primary screen, biochemical, absorbance; 1,4-dihydroxy-2-naphthoyl-CoA synthase (Mycobacterium tuberculosis (strain ATCC 25618 / …; MenB enzyme assay, absorbance read-out; inhibition, % (test concentration not listed); 100,000 tested, 0.43% active; in the data active means inhibition above about 21%, passing the limit was not always enough
PV pol inh = poliovirus RdRp elongation inhibitors, primary screen, biochemical, fluorescence polarization, total intensity. % elongation, % (compound at 16.7 µg/mL). poliovirus polymerase elongation; hits give low values. 150,000 tested, 0.66% active. Genome polyprotein (Poliovirus type 1 (strain Mahoney)), P03300. AID 588519, 2011; in the data active means % elongation below about 90%
Active calls of the source: *; . = no result given; ! = not active in a repeat.

SMILES	AID504770	MbtI inh	Mtb MenB inh	PV pol inh
Cc1sc2nc(CC(=O)N3CCCC3)[nH]c(=O)c2c1C	0.95	67	-53	75*
COc1ccc(SS(=O)(=O)c2ccc(OC)c(NC(C)=O)c2)cc1NC(C)=O	-0.5	91*	-17	102
CCc1ccc(C2=CC(=O)C=CC2=O)cc1	-0.15	43	2	102
CCC(C)NC(=O)C1CCN(c2nc3ccccc3n3cccc23)CC1 (stereo not given)	-0.15	2	-27	103
O=C(O)c1ccc(S(=O)(=O)Nc2ccc3oc(=O)sc3c2)cc1	-1.5	78*	.	.
Cc1c(CCNC(=O)c2cc(S(=O)(=O)N(C)C)c(Cl)cc2Cl)c2ccccc2n1C	0.25	.	-11	89*
Cc1sc(NC(=O)Cn2nc(C(F)(F)F)cc2C)c(C(N)=O)c1C	0.05	.	3	68*
CCOc1cc(C2C(C(=O)N3CCCCC3)=C(C)NC3=C2C(=O)CCC3)ccc1OC(C)=O (stereo not given)	0.9	36	-16	101
NC(=O)C1CCN(C(c2ccc(F)cc2)c2nnc(-c3ccccc3)o2)CC1 (stereo not given)	0.5	-19	-12	102
CC(C)CNCCCN1CCOCC1	0.55	0	36*	101
CNc1nc(SCC(=O)OC)nc(N2CCOCC2)n1	1.1	3	56*	104
O=C(Nc1ncnc2sc3c(c12)CCC3)c1ccccc1	-0.45	.	.	.
N#CC1=C(N)Oc2c(oc(CO)cc2=O)C12C(=O)NC1C=CC=CC12 (stereo not given)	1.1	-4	-2	104
CN(Cc1ccccc1)C(=O)C1CCN(c2nc3cccnc3s2)CC1	1.7	20	-10	100
COc1cccc(C=C2C(=O)N(C)C(=S)N(C)C2=O)c1OC	0.75	93*	-76	95
Cc1ccc(C(CC(=O)O)c2ccco2)cc1 (stereo not given)	0.5	-6	3	101
COC(=O)CC1C(=O)NCCN1C(=O)CSc1nc2ccccc2c(=O)n1-c1ccc(C)cc1 (stereo not given)	2.2	20	5	100
COC(=O)c1c(-c2cccs2)csc1NC(=O)COc1ccc(C(C)(C)C)cc1	.	.	.	80*
Cc1nn(-c2ccccc2Cl)c2nc(-c3ccco3)cc(C(=O)NN)c12	0.65	103	2	88*
CC1(C)Nc2ccccc2-c2nc3ccccc3n21	-0.4	117	6	101
O=C(Sc1ccc(C(F)(F)F)cn1)c1csc(C2COc3ccccc3O2)n1 (stereo not given)	-1.2	71*	-12	102
CN(C)CCOC(=O)c1ccc2[nH]c3c(c2c1)CSCC3	1.2	50	5	99
CCN1CCc2c(sc(=NC(=O)c3ccc(F)cc3)n2C(=O)c2ccc(F)cc2)C1	-2.1	93	-13	65*
CC12CCC(=O)N1C(C(=O)O)Cc1c2[nH]c2ccccc12 (stereo not given)	-0.45	-5	-18	85*
C#CCn1c(=NC(=O)c2ccc(N3C(=O)CCC3=O)cc2)sc2cc(Br)ccc21	0.55	1	8	96
SMILES	AID504770	MbtI inh	Mtb MenB inh	PV pol inh
COc1ccc(-c2nnc(SCC(=O)N(C)C)n2N)cc1OC	-0.95	9	9	103
CC(=O)/C=C(\C)Nc1ccccc1S	-1.2	1	28*	101
Nc1ccc(C(=O)O)c(O)c1	-0.05	-50	8	99
CCOc1cc(OCC)c(/C=N/O)c(OCC)c1	0.65	.	.	.
Cc1sc(Nc2ccccc2)nc1-c1ccccc1	0.5	-2	-7	101
NC(=S)NCC1CCCO1 (stereo not given)	-0.3	89*	-15	97
NC(=O)C1CCN(C2CC(=O)N(Cc3ccc4c(c3)OCO4)C2=O)CC1 (stereo not given)	0.75	86*	-39	103
CCOc1ccc(N2C(=O)CC(Sc3nccc(C)n3)C2=O)cc1 (stereo not given)	-0.4	32	-10	104
O=C(NC1(O)C(=O)c2ccccc2C1=O)c1ccc(C(F)(F)F)cc1	-0.35	-2	1	9.0*
O=C1C=CC(=O)N1CC1CCCO1 (stereo not given)	-0.55	62*	.	100
CC(C)S(=O)(=O)c1nc2ccccc2n1Cc1ccccc1	-0.55	7	-5	103
CC(=O)Nc1ccc(OCC(O)CN2CCCC2)cc1 (stereo not given)	0.45	.	.	.
Clc1cccc(CNCc2cccs2)c1	0.8	1	38*	102
CN1CCC(N(Cc2ccc3c(c2)OCO3)C(=O)c2cn(Cc3ccccc3)c3ccsc23)CC1	1.2	0	24*	104
CSc1s[nH]c(=O)c1C#N	-1	.	9	86*
Cc1sc2c(c1C)CSC(C(=O)O)=C2	-1.4	98*	-20	100
CN(C)C(=O)c1cccc2c1-c1ccccc1C2	0.2	6	12	101
CC(NC(=O)c1ccc(F)cc1)C(=O)O (stereo not given)	0.75	49	38*	102
COc1cc2c(cc1OC)C(C)N(C(=O)CN1C(=O)CCc3ccccc31)CC2 (stereo not given)	-2.9*	-6	-11	102
CCC(=O)N(c1n[nH]c(=S)s1)C1CC1	-0.65	91*	-13	.
O=C(O)CON=C1C2CC3CC(C2)CC1C3	0.95	0	10	78*
O=C1C2ON(c3ccccc3)C(c3ccco3)C2C(=O)N1Cc1ccccc1 (stereo not given)	-2	.	.	.
CCc1c(C)c(C#N)c2nc3ccccc3n2c1NC1CCCC1	-0.65	-8	-14	101
CN(Cc1ccccc1)C(=O)Cn1ncc2c1-c1ccccc1OC2	-0.45	-4	3	99
CCNc1nc(NCC)nc(N(C)N)n1	-0.35	-17	32*	101
SMILES	AID504770	MbtI inh	Mtb MenB inh	PV pol inh
COC(=O)c1ccc(/C=C/C(=O)OCC#N)cc1	0.4	1	3	88*
CC(=O)Nc1ccccc1N	0	.	-16	111
Cc1cccc(NC(=O)c2oc3ccccc3c2NC(=O)Cc2coc3c(C)c(C)ccc23)c1	.	.	.	119
CC1CCCC(C)N1NC(=O)C1CC(=O)N(c2ccc3c(c2)OCCO3)C1 (stereo not given)	-0.95	-5	-19	106
O=C(Sc1ccc(Cl)cc1)c1ccno1	-0.55	65*	-5	96
CC(C)OCCCNc1ncnc2sc3c(c12)CCCC3	.	.	.	-2.0*
Cc1ccc(/C(N)=N\O)n1C	1.6	.	52*	102
CC1(C)C(=O)NCCN1C(=O)CCC(=O)O	-0.35	-2	31*	100
Nc1nc(NS(=O)(=O)c2ccccc2)ns1	-2.9*	.	.	.
CN(C(=S)NCc1ccc2c(c1)OCO2)C1CCS(=O)(=O)C1 (stereo not given)	-0.6	84*	-1	88*
CNc1ccc2cccc(O)c2n1	-3.3*	-34	-11	102
CC(=O)c1c(CC(=O)O)[nH]n(-c2nc3ccccc3s2)c1=O	1.9	60*	-16	101
CC1CCN(C(=O)CN(CCc2ccccc2)S(C)(=O)=O)CC1	-0.55	-8	-40	106
CCOC(=O)C1=C(C)NNC(=Nc2cccc(C)c2C)S1	0.6	86*	-21	80*
COc1ccc(NC(=O)c2nc(S(C)(=O)=O)ncc2Cl)cc1Cl	-0.85	88*	-9	102
